Results from PubChem BioAssay AID743100 (Vanderbilt Specialized Chemistry Center, 2013).
Activity calls are given as the source filed them.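 Rule for the calls: active = calcium response above 60% of the acetylcholine maximum at human M5, as a positive modulator; inactive = the rest.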

molecular target: Muscarinic acetylcholine receptor M5 (Homo sapiens) (UniProt P08912); experiment: potentiators of ACh response at human M5 – cell-based, single concentration, CHO-K1 hM5, calcium flux (AID 743100); conditions: CHO-K1 hM5, Fluo-4 calcium flux, ACh EC20, stronger effect = higher value; at 10 µM unless noted
Sequence (P08912 whole entry, looked up): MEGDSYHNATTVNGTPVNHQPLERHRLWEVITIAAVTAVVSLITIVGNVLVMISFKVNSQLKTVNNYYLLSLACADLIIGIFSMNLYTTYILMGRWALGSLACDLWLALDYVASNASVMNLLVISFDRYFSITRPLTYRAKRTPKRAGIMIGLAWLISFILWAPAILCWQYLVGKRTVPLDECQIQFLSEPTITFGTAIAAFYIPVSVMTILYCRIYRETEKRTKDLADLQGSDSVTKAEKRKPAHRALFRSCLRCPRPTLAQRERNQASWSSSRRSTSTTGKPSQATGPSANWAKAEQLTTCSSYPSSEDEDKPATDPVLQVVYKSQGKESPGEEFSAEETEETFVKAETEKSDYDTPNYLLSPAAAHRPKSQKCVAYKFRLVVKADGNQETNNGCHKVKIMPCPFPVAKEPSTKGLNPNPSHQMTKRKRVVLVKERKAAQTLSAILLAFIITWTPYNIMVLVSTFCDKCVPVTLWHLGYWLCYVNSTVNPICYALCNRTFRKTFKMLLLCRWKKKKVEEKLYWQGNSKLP

| Compound | % ACh max response |
| --- | --- |
| CCN(Cc1ccc(-c2ccccc2)cc1)C(=O)C1CCN(S(=O)(=O)c2ccc3cn[nH]c3c2)CC1 | 24.8% (inactive) |
| CCN(Cc1ccccc1)C(=O)C1CCN(S(=O)(=O)CC(C)C)CC1 | 21.3% [at 30 µM] (inactive) |
| CC1c2ccccc2CCN1C(=O)C1CCN(S(=O)(=O)c2ccc3[nH]ncc3c2)CC1 (stereo not drawn) | 40.4% (inactive) |
| CCN(Cc1ccccc1)C(=O)C1CCN(S(=O)(=O)c2ccccc2C(F)(F)F)CC1 | 21.7% [at 30 µM] (inactive) |
| CCN(Cc1ccccc1)C(=O)C1CCN(S(=O)(=O)c2ccccc2C#N)CC1 | 24% [at 30 µM] (inactive) |
| CCCc1ccc(S(=O)(=O)N2CCC(C(=O)N(CC)Cc3ccccc3)CC2)cc1 | 62.9% [at 30 µM] (active) |
| CCN(Cc1ccccc1)C(=O)C1CCN(S(=O)(=O)c2ccc(C)s2)CC1 | 68.8% [at 30 µM] (active) |
| CCN(Cc1ccccc1)C(=O)C1CCN(S(=O)(=O)c2cnc[nH]2)CC1 | 33.7% [at 30 µM] (inactive) |
| CCN(Cc1ccccc1)C(=O)C1CCN(S(=O)(=O)c2cccc(C)c2)CC1 | 63.8% [at 30 µM] (active) |
| CCN(Cc1ccncc1)C(=O)C1CCN(S(=O)(=O)c2ccc3cn[nH]c3c2)CC1 | 22.4% (inactive) |
| CCN(C(=O)C1CCN(S(=O)(=O)c2ccc3occc3c2)CC1)[C@H](C)c1ccccc1C(F)(F)F | 34.4% (inactive) |
| CCN([C@H](C)c1ccccc1)S(=O)(=O)C1CCN(S(=O)(=O)c2ccc3cn[nH]c3c2)CC1 | 19.4% (inactive) |
| O=C(C1CCN(S(=O)(=O)c2ccc3[nH]ncc3c2)CC1)N1Cc2ccccc2C1 | 32.5% (inactive) |
| CCN(Cc1ccccc1)C(=O)C1CCN(S(=O)(=O)c2cccnc2)CC1 | 34.5% (inactive) |
| CCN(Cc1ccccc1)C(=O)C1CCN(S(=O)(=O)c2cccc(F)c2)CC1 | 63.2% [at 30 µM] (active) |
| CCN(Cc1ccccc1)C(=O)C1CCN(S(=O)(=O)c2ccc(OC)cc2)CC1 | 78.4% [at 30 µM] (active) |
| CCN(Cc1ccccc1)C(=O)C1CCN(S(=O)(=O)c2cccc(OC)c2)CC1 | 72.2% [at 30 µM] (active) |

| Compound | % ACh max response |
| --- | --- |
| CCN(Cc1ccccc1)C(=O)C1CCN(S(=O)(=O)c2cccc(C(F)(F)F)c2)CC1 | 63.9% [at 30 µM] (active) |
| CCN(Cc1ccccc1C(F)(F)F)C(=O)C1CCN(S(=O)(=O)c2ccc3[nH]ncc3c2)CC1 | 90.2% (active) |
| CCN(Cc1ccccc1)C(=O)C1CCN(S(=O)(=O)c2ccccc2Cl)CC1 | 33.6% [at 30 µM] (inactive) |
| CCN(CC1CCN(S(=O)(=O)c2ccc3cn[nH]c3c2)CC1)C(=O)c1ccccc1 | 13.7% (inactive) |
| CCN(C(=O)C1CCN(S(=O)(=O)N(C)C)CC1)[C@H](C)c1ccccc1 | 29.1% (inactive) |
| CCN(Cc1ccccc1)C(=O)C1CCN(S(=O)(=O)c2ccccc2)CC1 | 71.5% [at 30 µM] (active) |
| CCN(Cc1ccccc1)C(=O)C1CCN(S(=O)(=O)c2ccc(OC)nc2)CC1 | 62.5% [at 30 µM] (active) |
| CCN(Cc1ccccc1)C(=O)C1CCN(S(=O)(=O)c2ccc3cnn(C)c3c2)CC1 | 62.3% (active) |
| CCN(Cc1cccc(F)c1F)C(=O)C1CCN(S(=O)(=O)c2ccc3cn[nH]c3c2)CC1 | 63.7% (active) |
| CCN(CC1CCN(S(=O)(=O)c2ccc(OC(F)(F)F)cc2)CC1)C(=O)c1ccccc1 | 10.5% (inactive) |
| CCN(Cc1ccccc1)C(=O)C1CCN(S(=O)(=O)c2cccc(Cl)c2)CC1 | 65.3% [at 30 µM] (active) |
| CCN(Cc1ccccc1)C(=O)C1CCN(S(=O)(=O)c2cccc(C#N)c2)CC1 | 61% [at 30 µM] (active) |
| CCN(Cc1ccccc1OC)C(=O)C1CCN(S(=O)(=O)c2ccc3cn[nH]c3c2)CC1 | 84.5% (active) |
| CCN(C(=O)C1CCN(S(=O)(=O)c2ccc(-n3cccn3)cc2)CC1)[C@H](C)c1ccccc1C(F)(F)F | 22.7% (inactive) |
| CCN(Cc1ccccc1)C(=O)C1CCN(S(=O)(=O)c2cc(C)ccc2C)CC1 | 24.5% [at 30 µM] (inactive) |
| CCN(C(=O)C1CCN(S(=O)(=O)c2ccc(OC)cc2)CC1)[C@H](C)c1ccccc1 | 91.8% [at 30 µM] (active) |
